Test results as given in the supplement of paper PMC10849652.
About 7,900 targets were measured; listed, in parts, are those with a hit and a random draw of the rest. About 0.6% of all pairs of compound and target were hits. Unmarked numbers belong to inactive results.

Molecular target: ZDHHC5 (UniProt Q9C0B5)
Test: log2 fold change, soluble protein after heating vs DMSO (PISA); higher = thermal stabilisation; K562 cells, 10 uM, 30 min; active = over 0.2 and 3.5 SD of the protein, either way, in both replicates (recomputed)
Outline: (§1)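 Thermal stability values are relative to control samples and come from duplicates. They are expressed as log2 fold changes. For measurement, K562 cells (2×10^6 cells/mL) received 10 μM compound for 30 min, and aliquots were heated for 3 min over 48°C-58°C, pooled, and extracted at 4°C in PBS with 0.5% NP-40. Soluble protein, the supernatant after 21,000xg for 90 min, was quantified by TMTpro 16plex LC-MS/MS with equalised channel sums.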

Chain of ZDHHC5 (Q9C0B5 whole entry, looked up): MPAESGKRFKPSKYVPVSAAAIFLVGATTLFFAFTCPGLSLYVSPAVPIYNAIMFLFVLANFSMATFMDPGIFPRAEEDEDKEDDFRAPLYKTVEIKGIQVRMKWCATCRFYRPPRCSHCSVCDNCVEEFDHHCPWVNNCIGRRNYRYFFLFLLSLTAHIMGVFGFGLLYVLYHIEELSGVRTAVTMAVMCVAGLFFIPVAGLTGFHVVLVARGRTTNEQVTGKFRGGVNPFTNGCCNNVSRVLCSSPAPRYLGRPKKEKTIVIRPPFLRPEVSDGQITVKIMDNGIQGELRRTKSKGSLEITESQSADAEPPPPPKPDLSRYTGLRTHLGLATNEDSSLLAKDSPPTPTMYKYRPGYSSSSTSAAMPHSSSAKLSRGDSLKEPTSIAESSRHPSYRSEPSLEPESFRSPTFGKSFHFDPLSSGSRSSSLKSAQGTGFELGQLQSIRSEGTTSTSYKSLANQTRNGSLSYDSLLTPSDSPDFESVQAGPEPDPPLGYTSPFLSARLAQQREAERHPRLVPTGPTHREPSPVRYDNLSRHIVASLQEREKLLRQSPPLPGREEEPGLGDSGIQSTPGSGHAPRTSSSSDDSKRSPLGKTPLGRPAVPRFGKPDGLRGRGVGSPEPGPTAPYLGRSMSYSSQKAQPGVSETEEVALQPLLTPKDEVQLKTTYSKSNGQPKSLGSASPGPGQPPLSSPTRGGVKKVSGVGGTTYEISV

| Compound | log2 fold change |
| --- | --- |
| CON(C)C(=O)N1N=C(c2cc(F)ccc2F)S[C@@]1(CCCN)c1ccccc1 [filanesib] | 0.048 |
| NC(=O)Nc1cc(-c2cccc(F)c2)sc1C(=O)N[C@H]1CCCNC1 | -0.081 |
| Cn1cncc1[C@@](N)(c1ccc(Cl)cc1)c1ccc2c(c1)c(-c1cccc(Cl)c1)cc(=O)n2C [tipifarnib] | 0.013 |
| CN1CCC(CNc2ccc3ncc(-c4cccc(OC(F)(F)F)c4)n3n2)CC1 | 0.31 (active) |
| Cc1cc(Nc2cc(CN3CCOCC3)c3nc(C)c(Cc4ccc(Cl)cc4F)n3n2)n[nH]1 [gandotinib] | -0.041 |
| CC[C@@H]1C(=O)N(C)c2cnc(Nc3ccc(C(=O)NC4CCN(C)CC4)cc3OC)nc2N1C1CCCC1 | 0.035 |
| CCCS(=O)(=O)Nc1ccc(F)c(C(=O)c2c[nH]c3ncc(-c4ccc(Cl)cc4)cc23)c1F [vemurafenib] | -0.021 |
| CS(=O)(=O)CCNCc1ccc(-c2ccc3ncnc(Nc4ccc(OCc5cccc(F)c5)c(Cl)c4)c3c2)o1 [lapatinib] | -0.072 |
| CCCc1cc(C)[nH]c(=O)c1CNC(=O)c1cc(-c2ccnc(N3CCN(C)CC3)c2)cc2c1cnn2C(C)C | 0.095 |
| Cc1ccc(NC(=O)c2cccc(C(C)(C)C#N)c2)cc1Nc1ccc2ncn(C)c(=O)c2c1 | 0.048 |
| c1cc(OCCN2CCCCC2)cc(-c2n[nH]c3ccc(-c4nnc[nH]4)cc23)c1 | -0.076 |
| COC(=O)N[C@@H](C)CNc1nccc(-c2cn(C(C)C)nc2-c2cc(Cl)cc(NS(C)(=O)=O)c2F)n1 [encorafenib] | -0.028 |
| O=C(O)c1ccc2c(c1)nc(Nc1cccc(Cl)c1)c1ccncc12 [silmitasertib] | 0.101 |
| FC(F)(F)c1ccc(/C=C/c2nc(COc3ccc(CCCCn4ccnn4)cc3)co2)cc1 [mubritinib] | 0.025 |
| CNCc1ccc(-c2[nH]c3cc(F)cc4c3c2CCNC4=O)cc1 [rucaparib] | 0.086 |
| COc1cc(Nc2ncc3c(n2)-c2ccc(Cl)cc2C(c2c(F)cccc2OC)=NC3)ccc1C(=O)O [alisertib] | -0.107 |
| CC[C@@H]1C(=O)N(C)c2cnc(Nc3ccc(C(=O)N[C@H]4CC[C@H](N5CCN(CC6CC6)CC5)CC4)cc3OC)nc2N1C(C)C [volasertib] | 0.093 |
| CNC(=O)c1ccc(Nc2ncc(C(F)(F)F)c(NCc3nccnc3N(C)S(C)(=O)=O)n2)cc1 [defactinib] | -0.097 |
| COc1cc2nc(-c3cc(F)ccc3O)nc(N[C@@H]3CNC[C@H]3C(C)(C)O)c2cc1OC | 0.117 |
| Nc1ccccc1NC(=O)c1ccc(CNC(=O)OCc2cccnc2)cc1 [entinostat] | -0.034 |
| NCC(=O)Nc1ccc(-n2nc(C(F)(F)F)cc2-c2ccc3c(ccc4ccccc43)c2)cc1 | -0.005 |
| CN1CCN(c2nc(C3=C(c4c[nH]c5ccccc45)C(=O)NC3=O)c3ccccc3n2)CC1 [sotrastaurin] | -0.069 |
| CCn1cc(-c2ccnc3[nH]c(-c4cccc(CN(C)C)c4)cc23)c(-c2ccc(NC(=O)N(C)C)cc2)n1 | -0.002 |
| COc1cccc2cc(-c3nc([C@H]4CC[C@H](C(=O)O)CC4)n4ncnc(N)c34)[nH]c12 | -0.007 |
| CS(=O)(=O)c1ccc(-c2cnc(N)c(C(=O)Nc3ccccc3)n2)cc1 | 0.129 |
| O=C(CCCCCCNC(=O)c1cnc(N(c2ccccc2)c2ccccc2Cl)nc1)NO [citarinostat] | -0.022 |
| NC1(c2ccc(-c3nc4ccn5c(=O)[nH]nc5c4cc3-c3ccccc3)cc2)CCC1 | -0.027 |
| COC(=O)[C@H](CCSC)NC(=O)c1ccc(NC[C@@H](N)CS)cc1-c1ccccc1 | 0.054 |
| CN(C)CC(=O)Nc1ccc2[nH]c(=O)c3ccccc3c2c1 | -0.032 |
| Cc1cccc(CC(=O)N2CCc3c2ccc(-c2cn(C)c4ncnc(N)c24)c3F)n1 | -0.067 |

Molecular target: ZDHHC6 (UniProt Q9H6R6)
Test: as above
Outline: as §1

Chain of ZDHHC6 (Q9H6R6 whole entry, looked up): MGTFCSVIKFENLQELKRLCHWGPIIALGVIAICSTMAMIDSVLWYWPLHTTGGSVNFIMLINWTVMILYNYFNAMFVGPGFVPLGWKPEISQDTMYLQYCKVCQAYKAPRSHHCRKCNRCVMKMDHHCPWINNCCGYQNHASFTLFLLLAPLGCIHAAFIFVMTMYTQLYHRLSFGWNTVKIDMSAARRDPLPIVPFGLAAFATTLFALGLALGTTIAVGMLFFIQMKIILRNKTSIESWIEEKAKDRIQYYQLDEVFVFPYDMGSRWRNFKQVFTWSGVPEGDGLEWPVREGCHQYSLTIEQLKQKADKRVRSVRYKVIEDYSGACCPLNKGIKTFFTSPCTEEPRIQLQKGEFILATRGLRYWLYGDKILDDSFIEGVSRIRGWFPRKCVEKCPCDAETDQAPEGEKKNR

| Compound | log2 fold change |
| --- | --- |
| Cn1cncc1[C@@](N)(c1ccc(Cl)cc1)c1ccc2c(c1)c(-c1cccc(Cl)c1)cc(=O)n2C [tipifarnib] | 0.086 |
| CN1CCC(CNc2ccc3ncc(-c4cccc(OC(F)(F)F)c4)n3n2)CC1 | 0.011 |
| Cc1cc(Nc2cc(CN3CCOCC3)c3nc(C)c(Cc4ccc(Cl)cc4F)n3n2)n[nH]1 [gandotinib] | -0.018 |
| CC[C@@H]1C(=O)N(C)c2cnc(Nc3ccc(C(=O)NC4CCN(C)CC4)cc3OC)nc2N1C1CCCC1 | -0.114 |
| CS(=O)(=O)CCNCc1ccc(-c2ccc3ncnc(Nc4ccc(OCc5cccc(F)c5)c(Cl)c4)c3c2)o1 [lapatinib] | -0.031 |
| c1cc(OCCN2CCCCC2)cc(-c2n[nH]c3ccc(-c4nnc[nH]4)cc23)c1 | -0.005 |
| COC(=O)N[C@@H](C)CNc1nccc(-c2cn(C(C)C)nc2-c2cc(Cl)cc(NS(C)(=O)=O)c2F)n1 [encorafenib] | 0.006 |
| CNCc1ccc(-c2[nH]c3cc(F)cc4c3c2CCNC4=O)cc1 [rucaparib] | 0.176 |
| CC[C@@H]1C(=O)N(C)c2cnc(Nc3ccc(C(=O)N[C@H]4CC[C@H](N5CCN(CC6CC6)CC5)CC4)cc3OC)nc2N1C(C)C [volasertib] | -0.094 |
| COc1cc2nc(-c3cc(F)ccc3O)nc(N[C@@H]3CNC[C@H]3C(C)(C)O)c2cc1OC | 0.018 |
| CCn1cc(-c2ccnc3[nH]c(-c4cccc(CN(C)C)c4)cc23)c(-c2ccc(NC(=O)N(C)C)cc2)n1 | -0.292 |
| O=C(CCCCCCNC(=O)c1cnc(N(c2ccccc2)c2ccccc2Cl)nc1)NO [citarinostat] | 0.149 |
| Cc1cccc(CC(=O)N2CCc3c2ccc(-c2cn(C)c4ncnc(N)c24)c3F)n1 | 0.097 |
